Inconclusive results are not listed. The source made the active and inactive calls. Unless noted, calls follow the shape of the dose curve; as a rule, active = well fitted curve in the direction sought with a large enough effect; inconclusive = small, poorly fitted or top-dose-only effect, or another doubt; inactive = no such curve, though single readings can be large; an effect the other way counts as inactive or inconclusive.
Tests used:
[1] = molecular target: Lysosomal acid glucosylceramidase (Homo sapiens) (UniProt P04062); assay: Glucocerebrosidase-p2 (AID 348; in the data active = potency below about 10 µM; also: potency is read from the fitted curve at half-maximal effect); conditions: purified GBA, blue fluorogenic substrate, 40 min
In short: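 Normal human glucocerebrosidase (0.2 nM) with blue fluorogenic substrate (80 uM final) in citrate/phosphate pH 5.9 with 10mM sodium taurocholate, 0.01% tween-20; 40 min RT, NaOH/glycine stop; fluorescence Ex 365/Em 440; AC50 from a titration from 0.6 nM upwards.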

[2] = AP1 Signaling Pathway (AID 357; active = well fitted curve in either direction with a large enough effect, not every such curve was filed as active;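 also: ME-180 reporter cells stimulated with EGF at its EC50 level; % is scaled to controls: 0 for no effect and ±100 for the full control effect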); conditions: ME-180 AP-1-bla reporter, EGF-induced, beta-lactamase ratio, 5 h; at 7.69 µM (top of the series) unless noted
In short: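 Modulation of EGF-driven AP-1 transcription was assessed with a beta-lactamase reporter in ME-180 cells. Compound and EC50 EGF were co-incubated 5 hours at 37 °C before 2.5-hour CCF4 loading at room temperature and dual-emission reading.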

[3] = molecular target: Cytochrome P450 1A2 (Homo sapiens) (UniProt P05177); assay: p450-cyp1a2 (AID 410; calls by dose curve; also: potency is read from the fitted curve at half-maximal effect); conditions: recombinant CYP1A2, luciferin-ME demethylation, luminescence; series mostly up to 57 µM
In short: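 O-Demethylation of luciferin 6' methyl ether by human CYP1A2 is monitored as luciferase luminescence. Substrate sits at Km (100uM); enzyme is 20nM. Values are scaled to 57 uM furafylline as maximal inhibition.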

[4] = NFAT Signaling Pathway (AID 444; active = well fitted curve in either direction with a large enough effect, not every such curve was filed as active;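 also: carbachol stimulus at about its EC50 of 1 µM final; % is scaled to controls: 0 for no effect and ±100 for the full control effect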); conditions: Jurkat NFAT-bla M1, carbachol, beta-lactamase ratio, 5 h; at 7.69 µM (top of the series) unless noted
In short: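 Jurkat cells carrying an NFAT-driven β-lactamase reporter and co-transfected muscarinic M1 receptor were treated with compound plus carbachol (1 uM final, an EC50 level) for 5 h at 37 °C. CCF4 loading followed for 1 h at RT; 460/530 nm ratio gave %activity.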

[5] = Stat Signaling Pathway (AID 446; active = well fitted curve in either direction with a large enough effect, not every such curve was filed as active;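 also: ME-180 cervical cancer cells given 40 pM IL-6 alongside compound; SIE-controlled beta-lactamase reporter measured as 460/530 nm FRET emission ratio; % is scaled to controls: 0 for no effect and ±100 for the full control effect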); conditions: ME-180 SIE beta-lactamase reporter, IL-6 stimulated, 5 h; at 7.69 µM (top of the series) unless noted
In short: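 Compound effects on IL-6-induced STAT reporter activity were measured in ME-180 cells. After overnight culture, cells were co-treated with 40 pM IL-6 for 5 hrs before beta-lactamase substrate loading at room temperature.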

[6] = molecular target: Glucocorticoid receptor (Homo sapiens) (UniProt P04150); assay: GR-GFP Redistribution (AID 450;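 active = compounds whose dose series gives a full or clear partial fitted curve of increased nuclear translocation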; also: potency is read from the fitted curve at half-maximal effect); conditions: U2OS GR-GFP nuclear translocation, laser cytometry, 2 h
[7] = molecular target: Mitogen-activated protein kinase 10 (Mus musculus) (UniProt Q61831); assay: JNK3 AlphaScreen Assay (AID 530; active = well fitted curve in either direction with a large enough effect, not every such curve was filed as active;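 also: kinase came from lysate of stimulated human HepG2 cells; signal reports phosphorylation of biotinylated GST-cJun 1-79 at Ser73 with 10 µM ATP; % is scaled to controls: 0 for no effect and ±100 for the full control effect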); conditions: JNK3 lysate, c-Jun phosphorylation; series mostly up to 57.1 µM
In short: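 Phosphorylation of biotinylated GST-cJun(1-79) at Ser73 is measured by AlphaScreen proximity luminescence. Enzyme is JNK3 in HepG2 lysates activated with interleukin-1beta and tumor necrosis factor alpha; ATP is 10 uM final.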

[8] = molecular target: 3',5'-cyclic-AMP phosphodiesterase 4B (Homo sapiens) (UniProt Q07343); assay: qHTS Assay for Inhibitors of PDE-IV (AID 607; active = well fitted activation curve with a large enough effect in the main read-out, with a control signal flat, not every such curve was filed as active; also: % of control where 0% means no effect); conditions: HEK293 ACTOne CNG channel cells, membrane potential fluorescence; series mostly up to 22.9 µM
In short: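 ACTOne HEK293 cells carry a modified cAMP-gated CNG channel and express endogenous PDE4; plated 1000 cells/well, compounds up to 22.9 uM final. Membrane-potential dye fluorescence (ex 535/em 590) was read; parental cells received 10 uM forskolin + 100 uM RO 20-1724.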

[9] = molecular target: Cytochrome P450 3A4 (Homo sapiens) (UniProt P08684); assay: qHTS Assay for Activators of Cytochrome P450 3A4 (AID 885); conditions: recombinant CYP3A4, Luciferin-PPXE luminescence, 60 min; series mostly up to 57.1 µM; also: nearly all actives have a fitted effect of over 65% in size
In short: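 CYP3A4 activity: Luciferin-PPXE O-dealkylation, 25uM substrate, 200mM KPO4, RT throughout. Read-out is luciferase luminescence; higher values reflect activation.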

[10] = qHTS Assay for Lipid Storage Modulators (AID 1519; calls by dose curve); conditions: Drosophila S3 cells, BODIPY lipid droplet/cell ratio, laser cytometry, cells loaded with oleic acid; for activity change, negative = inhibition: at 57.5 µM (top of the series)
In short: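 Cells seeded at 5,000 per well were treated with compounds over a concentration series and loaded with oleic acid (400 uM, as added). Lipid droplet fluorescence (488 nm excitation, 500-530 nm channel) was read by laser-scanning cytometry and normalized to 20 uM Triacsin C.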

[11] = molecular target: Dual specificity protein kinase CLK4 (Homo sapiens) (UniProt Q9HAZ1); assay: qHTS Assay for Inhibitors of CDC-like Kinase 4 (Kinase-Glo Assay) (AID 1770); conditions: recombinant Clk4, Kinase-Glo ATP depletion luminescence; series mostly up to 66.7 µM; also: nearly all actives have a fitted effect of over 65% in size; also: potency is read from the fitted curve at half-maximal effect
In short: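 Recombinant human Clk4 (25 nM) phosphorylated RS repeat peptide (100 uM) with 1 uM ATP in Tris pH 7.5/MgCl2/EGTA/DTT/Triton buffer for 4.5 h at room temperature. Residual ATP was quantified by Kinase-Glo luciferase luminescence.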

[12] = molecular target: Dual specificity protein kinase CLK4 (Homo sapiens) (UniProt Q9HAZ1); assay: qHTS Assay for Inhibitors of CDC-like Kinase 4 (ADP-Glo Assay) (AID 1771); conditions: recombinant CLK4, ADP-Glo luminescence; series mostly up to 80 µM; also: nearly all actives have a fitted effect of over 70% in size; also: potency is read from the fitted curve at half-maximal effect
In short: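 Compounds are pin-transferred onto substrate mix (100 uM RS peptide, 1 uM ATP), then 25 nM Clk4 is added. After 1 hr at room temperature, ADP-Glo reagent runs 45 min, detection reagent 30 min, then luminescence is read.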

[13] = molecular target: Dual specificity protein kinase CLK4 (Homo sapiens) (UniProt Q9HAZ1); assay: qHTS Assay for Inhibitors of CDC-like Kinase 4 (ADP-FP Assay) (AID 1795); conditions: Transcreener ADP fluorescence polarization; series mostly up to 50 µM; also: % is scaled to controls: 0 for no effect and ±100 for the full control effect; nearly all actives have a fitted effect of over 60% in size
In short: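 Recombinant human Clk4 (6.25 nM) phosphorylated RS repeat peptide (100 uM) with 1 uM ATP in Tris pH 7.5/MgCl2/EGTA/DTT/Triton buffer for one hour. ADP was quantified by Transcreener competitive fluorescence polarization against an ADP calibration curve.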

[14] = molecular target: Ubiquitin carboxyl-terminal hydrolase 1 (Homo sapiens) (UniProt O94782); assay: Inhibitors of USP1/UAF1: Pilot qHTS (AID 504865); conditions: purified USP1/UAF1, Ub-rhodamine cleavage fluorescence; series mostly up to 54.9 µM;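 also: rhodamine fluorescence freed from ubiquitin-rhodamine substrate followed over time; top concentration of the series differs between compounds; % is scaled to controls: 0 for no effect and ±100 for the full control effect; nearly all actives have a fitted effect of over 35% in size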
In short: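 USP1/UAF1 complex (1nM) preincubated with compound 15 min at room temperature, then Ub-Rho substrate (150nM final) added. Fluorescence read kinetically at 480/540 nm, 6 reads every 60 seconds. Buffer: 50mM HEPES pH 7.8, 0.5mM EDTA, 0.1 mg/ml BSA, 1mM TCEP, 0.01% Tween-20.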

[15] = Primary qHTS for small molecule stabilizers of the endoplasmic reticulum resident proteome: Secreted ER Calcium Modulated Protein (SERCaMP) assay (AID 1508630); conditions: SH-SY5Y GLuc-SERCaMP (Gaussia luciferase released on ER calcium loss) secretion, thapsigargin, luminescence; series mostly up to 38.4 µM; also: % is scaled to controls: 0 for no effect and ±100 for the full control effect
In short: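 The SH-SY5Y reporter protocol was run at 3 concentrations up to 38.3 uM (primary) or 11 concentrations (follow-up): 16 h compound, 100 nM thapsigargin for 4 h, then extracellular luciferase luminescence.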

[16] = molecular target: Glucocorticoid receptor (Homo sapiens) (UniProt P04150); assay: GR-EFC Redistribution (AID 451; calls by dose curve; also: potency is read from the fitted curve at half-maximal effect); conditions: CHO-K1 GR-EFC translocation, beta-gal luminescence, 2 h
In short: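 CHO-K1 cells stably expressing nuclear-localized β-gal enzyme acceptor and GR fused C-terminally to the enzyme donor fragment; ligand-driven nuclear translocation restores β-gal by complementation. Compounds titrated up to 46 uM final, 2 h at 37 °C; luminescence read.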

[17] = qHTS Assay for Identification of Small Molecule Agonists for Hypoxia Response Element Signaling Pathway (AID 914; active = well fitted activation curve with a large enough effect in the signal ratio, with a control signal flat, not every such curve was filed as active; the % refers to the signal ratio; also: % of control where 0% means no effect); conditions: ME-180 (cervical carcinoma) HRE-bla reporter, beta-lactamase ratio, CoCl2, 17 h; activation: stronger effect = higher value
In short: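 Compounds in a titration series were added to ME-180 reporter cells alongside an EC50 level of CoCl2. After 17 hours, beta-lactamase activity was read as the 460nm/530nm emission ratio of CCF4, giving AC50 values.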

[18] = measured here: cell count channel max response
[19] = measured here: lipid channel max response

Chain of Dual specificity protein kinase CLK4 (Homo sapiens) (Q9HAZ1 whole entry, looked up): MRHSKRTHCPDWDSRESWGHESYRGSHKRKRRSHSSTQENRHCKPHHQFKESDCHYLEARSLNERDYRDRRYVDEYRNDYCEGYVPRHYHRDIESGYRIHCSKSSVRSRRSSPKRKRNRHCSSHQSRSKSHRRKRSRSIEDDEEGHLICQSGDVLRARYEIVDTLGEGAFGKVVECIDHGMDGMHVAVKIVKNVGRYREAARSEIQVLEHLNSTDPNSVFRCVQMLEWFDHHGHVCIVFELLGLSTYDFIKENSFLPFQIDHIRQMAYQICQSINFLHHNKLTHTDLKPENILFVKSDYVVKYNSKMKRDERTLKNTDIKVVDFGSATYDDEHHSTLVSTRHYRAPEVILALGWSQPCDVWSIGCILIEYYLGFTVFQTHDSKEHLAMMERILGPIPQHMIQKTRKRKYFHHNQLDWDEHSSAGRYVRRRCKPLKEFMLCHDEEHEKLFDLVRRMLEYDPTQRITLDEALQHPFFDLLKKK
Chain of 3',5'-cyclic-AMP phosphodiesterase 4B (Homo sapiens) (Q07343 whole entry, looked up): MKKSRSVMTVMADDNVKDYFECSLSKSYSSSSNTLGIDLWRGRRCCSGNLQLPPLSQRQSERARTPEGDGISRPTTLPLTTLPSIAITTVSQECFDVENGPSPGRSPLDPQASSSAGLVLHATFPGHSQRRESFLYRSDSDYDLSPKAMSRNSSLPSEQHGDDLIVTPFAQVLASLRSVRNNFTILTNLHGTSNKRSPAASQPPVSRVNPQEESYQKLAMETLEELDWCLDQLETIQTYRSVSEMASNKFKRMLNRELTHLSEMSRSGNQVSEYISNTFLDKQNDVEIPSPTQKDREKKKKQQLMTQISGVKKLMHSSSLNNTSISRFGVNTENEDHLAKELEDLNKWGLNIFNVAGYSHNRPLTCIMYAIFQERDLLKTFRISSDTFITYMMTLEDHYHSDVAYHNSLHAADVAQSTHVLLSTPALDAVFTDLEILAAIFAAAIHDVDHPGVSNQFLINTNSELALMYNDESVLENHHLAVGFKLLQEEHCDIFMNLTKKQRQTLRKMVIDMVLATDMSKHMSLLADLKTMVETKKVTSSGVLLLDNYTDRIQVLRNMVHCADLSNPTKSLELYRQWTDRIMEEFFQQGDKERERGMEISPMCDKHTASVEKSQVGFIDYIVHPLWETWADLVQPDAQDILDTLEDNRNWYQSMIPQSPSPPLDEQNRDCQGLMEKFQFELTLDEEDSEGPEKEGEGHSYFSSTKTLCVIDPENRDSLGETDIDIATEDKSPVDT
Chain of Cytochrome P450 1A2 (Homo sapiens) (P05177 whole entry, looked up): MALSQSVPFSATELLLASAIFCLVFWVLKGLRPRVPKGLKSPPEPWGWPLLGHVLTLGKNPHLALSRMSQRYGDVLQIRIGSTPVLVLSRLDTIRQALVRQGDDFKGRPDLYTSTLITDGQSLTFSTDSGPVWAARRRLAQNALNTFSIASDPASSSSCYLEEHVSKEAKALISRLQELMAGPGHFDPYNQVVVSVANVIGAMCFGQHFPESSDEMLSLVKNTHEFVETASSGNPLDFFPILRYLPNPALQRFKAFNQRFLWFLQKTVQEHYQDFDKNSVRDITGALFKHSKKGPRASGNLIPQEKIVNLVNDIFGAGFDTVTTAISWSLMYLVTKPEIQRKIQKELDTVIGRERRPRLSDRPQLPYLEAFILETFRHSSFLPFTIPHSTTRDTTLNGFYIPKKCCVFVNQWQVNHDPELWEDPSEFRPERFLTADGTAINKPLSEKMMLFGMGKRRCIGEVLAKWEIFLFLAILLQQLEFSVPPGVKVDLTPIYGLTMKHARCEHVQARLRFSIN
Chain of Lysosomal acid glucosylceramidase (Homo sapiens) (P04062 whole entry, looked up): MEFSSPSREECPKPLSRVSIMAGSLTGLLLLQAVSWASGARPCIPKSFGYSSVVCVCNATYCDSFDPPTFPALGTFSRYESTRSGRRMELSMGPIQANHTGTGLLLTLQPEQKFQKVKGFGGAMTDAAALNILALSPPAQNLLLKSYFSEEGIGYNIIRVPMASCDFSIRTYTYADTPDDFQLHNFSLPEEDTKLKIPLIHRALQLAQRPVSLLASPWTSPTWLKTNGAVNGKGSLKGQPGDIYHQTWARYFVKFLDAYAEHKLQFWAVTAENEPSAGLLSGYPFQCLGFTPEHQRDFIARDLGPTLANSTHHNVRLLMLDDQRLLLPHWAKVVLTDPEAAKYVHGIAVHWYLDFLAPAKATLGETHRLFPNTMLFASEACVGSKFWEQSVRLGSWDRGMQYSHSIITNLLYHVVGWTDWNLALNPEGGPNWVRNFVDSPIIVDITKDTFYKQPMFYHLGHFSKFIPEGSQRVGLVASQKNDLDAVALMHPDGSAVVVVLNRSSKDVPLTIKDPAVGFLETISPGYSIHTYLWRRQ
Chain of Glucocorticoid receptor (Homo sapiens) (P04150 whole entry, looked up, the tested form may be a part): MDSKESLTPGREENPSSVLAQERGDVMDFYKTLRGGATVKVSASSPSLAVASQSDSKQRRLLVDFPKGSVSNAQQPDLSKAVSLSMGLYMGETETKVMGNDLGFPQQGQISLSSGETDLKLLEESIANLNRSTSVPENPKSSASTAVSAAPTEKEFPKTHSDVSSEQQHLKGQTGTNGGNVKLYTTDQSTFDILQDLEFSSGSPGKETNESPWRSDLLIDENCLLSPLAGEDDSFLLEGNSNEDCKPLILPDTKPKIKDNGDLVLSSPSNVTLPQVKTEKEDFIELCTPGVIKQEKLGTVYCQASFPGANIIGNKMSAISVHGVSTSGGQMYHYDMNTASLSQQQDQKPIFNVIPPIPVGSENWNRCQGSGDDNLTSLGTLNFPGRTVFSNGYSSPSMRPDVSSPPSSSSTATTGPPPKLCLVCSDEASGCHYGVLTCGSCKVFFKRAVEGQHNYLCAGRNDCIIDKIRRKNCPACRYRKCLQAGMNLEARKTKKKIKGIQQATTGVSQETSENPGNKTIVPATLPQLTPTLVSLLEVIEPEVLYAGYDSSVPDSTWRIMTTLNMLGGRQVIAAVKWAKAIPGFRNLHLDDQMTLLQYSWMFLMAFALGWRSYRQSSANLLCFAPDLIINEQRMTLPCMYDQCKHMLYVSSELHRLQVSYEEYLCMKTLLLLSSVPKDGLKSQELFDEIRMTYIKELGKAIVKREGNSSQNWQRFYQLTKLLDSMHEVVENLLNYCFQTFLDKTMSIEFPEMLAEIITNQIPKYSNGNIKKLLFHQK
Chain of Ubiquitin carboxyl-terminal hydrolase 1 (Homo sapiens) (O94782 whole entry, looked up): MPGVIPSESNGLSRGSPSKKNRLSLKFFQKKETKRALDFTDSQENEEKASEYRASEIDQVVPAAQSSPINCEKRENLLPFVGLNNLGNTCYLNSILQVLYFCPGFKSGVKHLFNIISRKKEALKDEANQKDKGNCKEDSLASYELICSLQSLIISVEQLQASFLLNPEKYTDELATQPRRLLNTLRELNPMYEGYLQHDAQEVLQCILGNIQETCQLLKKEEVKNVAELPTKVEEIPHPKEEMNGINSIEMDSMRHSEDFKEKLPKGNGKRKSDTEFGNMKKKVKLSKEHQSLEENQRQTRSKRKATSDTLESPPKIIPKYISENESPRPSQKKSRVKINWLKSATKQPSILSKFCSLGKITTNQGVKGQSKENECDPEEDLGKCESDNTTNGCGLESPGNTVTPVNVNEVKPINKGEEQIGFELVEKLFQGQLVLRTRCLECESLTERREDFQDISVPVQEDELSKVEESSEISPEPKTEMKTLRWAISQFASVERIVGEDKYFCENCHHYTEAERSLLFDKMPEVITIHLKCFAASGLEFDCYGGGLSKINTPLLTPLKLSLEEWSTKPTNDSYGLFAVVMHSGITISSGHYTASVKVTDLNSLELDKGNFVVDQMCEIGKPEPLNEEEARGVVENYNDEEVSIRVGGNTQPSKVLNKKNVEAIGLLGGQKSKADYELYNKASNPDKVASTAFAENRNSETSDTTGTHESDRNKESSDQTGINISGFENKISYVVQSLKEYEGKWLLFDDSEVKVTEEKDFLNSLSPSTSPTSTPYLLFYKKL
Chain of Cytochrome P450 3A4 (Homo sapiens) (P08684 whole entry, looked up): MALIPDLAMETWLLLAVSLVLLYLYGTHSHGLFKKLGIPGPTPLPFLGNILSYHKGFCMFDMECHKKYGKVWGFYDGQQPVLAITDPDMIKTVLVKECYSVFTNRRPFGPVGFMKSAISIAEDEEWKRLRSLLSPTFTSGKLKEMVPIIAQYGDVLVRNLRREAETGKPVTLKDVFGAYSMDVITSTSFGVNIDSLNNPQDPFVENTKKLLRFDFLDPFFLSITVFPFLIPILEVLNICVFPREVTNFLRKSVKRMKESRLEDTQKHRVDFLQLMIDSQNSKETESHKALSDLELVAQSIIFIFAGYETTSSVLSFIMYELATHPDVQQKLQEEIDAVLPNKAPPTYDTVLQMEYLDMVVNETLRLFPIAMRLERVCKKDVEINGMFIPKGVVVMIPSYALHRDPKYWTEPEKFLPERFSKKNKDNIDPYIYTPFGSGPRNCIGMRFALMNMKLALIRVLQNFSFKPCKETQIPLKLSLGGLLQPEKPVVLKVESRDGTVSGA

CN(C)C(=O)c1ccc(-c2ccc3ncnc(N(C)C)c3c2)cc1
active: Potency [3] 20 µM | Potency [11] 25.1 µM | Potency [12] 28.2 µM
22.2%: max response [10, 19]
inactive: Potency [1] > 11.4 µM | activity change, negative = inhibition [2] -20.2% | activity change, negative = inhibition [4] 9.63% | activity, negative = inhibition [5] -6.55% | Potency [6] > 46 µM | outcome [7] | Potency [8] | Potency [9] | activity change, negative = inhibition [10] 4.12% | Potency [13] | Potency [14] | Potency [15]
19.1%: max response [10, 18]

O=c1c(-c2ccc(Cl)cc2)nc2cnc(N3CCOCC3)nc2n1C[C@H]1CCCO1
inactive: Potency [1] > 11.4 µM | activity change, negative = inhibition [2] -9.09% | activity, negative = inhibition [5] -0.789% | Potency [6] > 9.22 µM | Potency [16] > 46 µM | outcome [7] | Potency [8] | activity change, negative = inhibition [10] -4.84% | Potency [11] | Potency [12] | Potency [13] | Potency [15]
-3.15%: max response [10, 19]
active: Potency [3] 2 µM
4.1%: max response [10, 18]

COCCn1c(=O)c(-c2ccccc2)nc2cnc(OC)nc21
inactive: Potency [1] > 11.4 µM | activity change, negative = inhibition [2] -2.69% | activity change, negative = inhibition [4] -14.5% | activity, negative = inhibition [5] -12.2% | Potency [16] > 46 µM | outcome [7] | Potency [8] | Potency [9] | activation [17] -14.2% | activity change, negative = inhibition [10] 5.61% | Potency [11] | Potency [12] | Potency [13] | Potency [14] | Potency [15]
21.9%: max response [10, 19]
active: Potency [3] 1 µM
16.8%: max response [10, 18]

From PubChem BioAssay (NCATS)
